Screens (PubChem BioAssay)
SENP6 inh: SENP6 protease inhibitors, primary screen, biochemical, luminescence, uHTS; Sentrin-specific protease 6 (Homo sapiens), Q9GZR1; Recombinant SENP6 catalytic domain, aminoluciferin luminescence; inhibition, % at 10 µM; 330,000 compounds, 1.8% hits; AID 2599, 2010;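 active = inhibition above about 50% at the single tested dose, limit read from the data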;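 also: plate controls were DMSO wells with enzyme for no effect and DMSO wells lacking enzyme for full effect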
HSP90 inh: HSP90 inhibitors, primary screen, cell lysate, luminescence; Heat shock protein HSP 90 (rabbit reticulocyte lysate; luciferase refolding); Rabbit reticulocyte lysate, luciferase refolding luminescence, 3 h; inhibition, % at 5.6 µM; 290,000 compounds, 0.91% hits; AID 1789, 2009;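 active = inhibition above the screen-wide mean plus 3 SD, computed separately per campaign, cut at about 16% in these data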;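 also: 0% = DMSO wells and 100% = 60 µM geldanamycin wells; inhibitors lower the luminescence because luciferase stays unfolded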
SENP8 block-1: SENP8 protease inhibitors, primary screen, biochemical, luminescence | Sentrin-specific protease 8 (Homo sapiens), Q96LD8 | purified SENP8, Z-RLRGG-aminoluciferin cleavage | inhibition, % at 10 µM | 330,000 compounds, 1.2% hits | AID 2540, 2010; in the data active = inhibition above about 50%
LGR2 inh: inhibitors of bursicon-induced LGR2 CRE-luciferase signal, primary screen, cell-based, HEK293, CRE-luciferase reporter, bursicon stimulation; Drosophila bursicon receptor LGR2 (rickets); bursicon-stimulated, 4 h; inhibition, % at 9.99 µM; 380,000 compounds, 0.35% hits;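 active = drop in luminescence signal, shown as inhibition above about 50% in the replicate tests, limit read from the data, passing the limit was not always enough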;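 also: agonist challenge used bursicon conditioned medium at about half maximal strength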
SENP8 block-2: human SENP8 protease inhibitors, primary screen, biochemical, fluorescence, Nedd8 protein substrate, uHTS | Sentrin-specific protease 8 (Homo sapiens), Q96LD8 | recombinant SENP8 | inhibition, % at 20 µM | 360,000 compounds, 0.64% hits; in the data active = inhibition mostly above about 40%, no sharp cut-off; inactive = mostly below about 27%
SENP7 block: SENP7 protease inhibitors, primary screen, biochemical, luminescence, uHTS; recombinant SENP7, Z-RLRGG-aminoluciferin luminescence, 40 min; inhibition, % at 5 µM; 330,000 compounds, 1.5% hits;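 active = inhibition above about 50% at the single test dose, limit read from the data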;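 also: plate controls were DMSO with enzyme for no effect and no enzyme buffer wells for full effect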
Target sequence (Q9BQF6 706-1050 limits assumed): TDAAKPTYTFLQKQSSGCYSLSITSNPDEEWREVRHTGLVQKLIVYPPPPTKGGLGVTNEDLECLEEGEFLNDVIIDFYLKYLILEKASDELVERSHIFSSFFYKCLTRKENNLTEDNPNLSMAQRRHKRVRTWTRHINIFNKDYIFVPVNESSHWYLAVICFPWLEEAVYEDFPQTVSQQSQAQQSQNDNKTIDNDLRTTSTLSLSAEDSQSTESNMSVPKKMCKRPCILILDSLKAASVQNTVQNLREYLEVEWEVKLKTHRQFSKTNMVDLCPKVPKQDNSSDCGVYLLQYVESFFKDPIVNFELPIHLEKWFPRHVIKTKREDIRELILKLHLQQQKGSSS
SENP8 conf: SENP8 protease inhibitors, retest, confirmation, biochemical, luminescence, single concentration. shares compounds with SENP7 block. Recombinant SENP8, Z-RLRGG-aminoluciferin luminescence, 60 min. inhibition, % at 12.5 µM. 6,200 compounds, 40% hits;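 active = mean inhibition across replicates above about 50%, limit read from the data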
SENP6 confirm: SENP6 protease inhibitors, confirmation, biochemical, luminescence, single concentration; recombinant SENP6, Z-RLRGG-aminoluciferin luminescence; shares compounds with SENP7 block; 6,200 compounds, 58% hits; inhibition, % at 12.5 µM
SENP7 conf: SENP7 protease inhibitors, retest, confirmation, biochemical, luminescence, single concentration. shares compounds with SENP7 block. recombinant SENP7, Z-RLRGG-aminoluciferin luminescence, 40 min. inhibition, % at 12.5 µM. 6,200 compounds, 69% hits
Casp3 select: caspase-3 protease inhibitors, confirmation, selectivity assay for SENP inhibitor project, biochemical, single concentration | inhibition, % at 12.5 µM | AID 488918, 2010 | purified caspase-3, Z-DEVD-aminoluciferin luminescence, 60 min | 6,200 compounds, 60% hits | shares compounds with SENP7 block;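 active = mean inhibition above about 50%, limit read from the data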;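 also: plate controls were enzyme with DMSO for no effect and wells without caspase-3 for full effect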
Target sequence (P42574 28-227 limits assumed): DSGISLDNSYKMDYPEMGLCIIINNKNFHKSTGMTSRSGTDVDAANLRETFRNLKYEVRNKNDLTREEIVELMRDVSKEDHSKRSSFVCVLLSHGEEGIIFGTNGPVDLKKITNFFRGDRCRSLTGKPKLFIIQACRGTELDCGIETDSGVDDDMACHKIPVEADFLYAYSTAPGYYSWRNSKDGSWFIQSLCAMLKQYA
SENP luc ctr: interferes with luciferase luminescence in SENP counter-screen; shares compounds with SENP7 block; Pre-incubated SENP8/Z-RLRGG-aminoluciferin, luciferase luminescence interference; inhibition, % at 12.5 µM; 6,200 compounds, 39% hits;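 active = mean inhibition above about 50% when retested at one dose, limit read from the data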;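 also: plate controls were DMSO wells with completed reaction for no effect and substrate without enzyme for full effect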
* marks the source's active call; other numbers are inactive results; i = inactive; . = not tested or not shown. Shown are actives, neighbours in structure and some others; about 2.3% of the full set was active somewhere.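 The calls were made as follows, unless noted: active = mean inhibition above about 50% in the one-dose retest (limit read from the data); inactive = the rest.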

SMILES | SENP6 inh | HSP90 inh | SENP8 block-1 | LGR2 inh | SENP8 block-2 | SENP7 block | SENP8 conf | SENP6 confirm | SENP7 conf | Casp3 select | SENP luc ctr
COc1cc2c(cc1O)[C@@H]1Cc3ccc(OC)c(O)c3CN1CC2 | 74* | . | 64* | -3 | 80* | 49 | 10 | 29 | 17 | 6 | 4
CN(C)CC#Cc1ccc([C@@H]2[C@@H](CO)N3CCCCN(C(=O)Cc4ccccn4)C[C@H]23)cc1 | . | . | . | -3 | . | . | . | . | . | . | .
CCOC(=O)c1cccc(NC(=O)c2c(O)[nH]c(=O)[nH]c2=O)c1 | 58* | . | 27 | 24 | 7 | 51* | 48 | 41 | 81* | 73* | 45
COC(=O)[C@@H]1[C@@H](CO)[C@@H]2Cn3c(ccc(C4=CCCCC4)c3=O)[C@H]1N2CC1CCCCC1 | . | . | . | 13 | . | . | . | . | . | . | .
COc1ccc(C[C@@H]2c3cc(O)c(OC)cc3CCN2C)cc1O | -4 | 7 | -3 | -7 | 9 | -6 | . | . | . | . | .
N#Cc1ccc(-c2ccc([C@H]3[C@@H](CO)N4CCCCN(C(=O)Cc5ccccc5)C[C@H]34)cc2)cc1 | . | . | . | 6 | . | . | . | . | . | . | .
O=C(NCC(c1cccnc1)N1CCN(c2ccccc2F)CC1)Oc1ccccc1 (stereo not drawn) | 3 | 5 | 6 | . | 12 | 5 | . | . | . | . | .
CCC(C)NC(=O)c1c(N)n(CCCOC)c2nc3ccccc3nc12 (stereo not drawn) | 86* | 10 | 92* | . | -265 | 90* | 40 | 83* | 74* | 16 | 18
COCCCn1c(N)c(C(=O)Nc2ccccc2)c2nc3ccccc3nc21 | 22 | 1 | 8 | 4 | -430 | 1 | . | . | . | . | .
O=C(Cc1cccnc1)N1CCCCN2[C@H](C1)[C@H](c1ccc(C#CC3(O)CCCC3)cc1)[C@@H]2CO | . | . | . | -11 | . | . | . | . | . | . | .
Cn1c(O)c(C=Nc2ccc(Br)cc2)c(=O)n(C)c1=O | 59* | 6 | 50* | 1 | -157 | 26 | 2 | 3 | 14 | 0 | 4
C=CCOC(=O)c1ccccc1N | -11 | . | -18 | -1 | -420 | 3 | . | . | . | . | .
COc1ccc(OC)c(N2C(=O)NC(=O)/C(=C\c3ccc([N+](=O)[O-])s3)C2=O)c1 | 51* | 3 | 10 | 6 | 48* | 0 | 14 | 33 | 14 | 6 | 4
COc1ccc(-c2cc(=Nc3cccc(C(=O)O)c3)c3cc(C)ccc3o2)cc1 | 50 | 6 | 64* | 55* | -408 | 82* | 10 | 53* | 68* | 51* | 65*
COc1ccc(-c2ccc([C@@H]3[C@H]4CN(C(=O)Cc5ccncc5)CCCCN4[C@H]3CO)cc2)cc1 | . | . | . | 4 | . | . | . | . | . | . | .
CC(C)CCNC(=O)c1c(N)n(CC2CCCO2)c2nc3ccccc3nc12 (stereo not drawn) | 82* | 3 | 79* | . | -258 | 74* | 17 | 48 | 35 | 4 | 5
Nc1c2c(nc3sc4c(c13)CCCCC4)CCCC2 | 54* | 2 | 35 | -52 | 13 | 19 | 42 | 34 | 67* | 46 | 17
COC(=O)[C@@H]1[C@@H](CO)[C@@H]2Cn3c(ccc(-c4cccc(C(=O)N(C)C)c4)c3=O)[C@H]1N2CC1CC1 | . | . | . | 6 | . | . | . | . | . | . | .
COC(=O)[C@H]1[C@H](CO)[C@H]2Cn3c(ccc(C4=CCCCC4)c3=O)[C@@H]1N2C(=O)NC(C)C | . | . | . | -4 | . | . | . | . | . | . | .
CCC(C)NC(=O)c1c(N)n(CC2CCCO2)c2nc3ccccc3nc12 (stereo not drawn) | 88* | 8 | 83* | . | -270 | 72* | 7 | 41 | 34 | 9 | 6
BrCC1C[n+]2c(SCc3ccccc3)nc3sc4c(c3c2O1)CCCC4 (stereo not drawn) | -17 | 1 | -2 | -10 | 3 | -3 | . | . | . | . | .
O=c1[nH]c(=S)[nH]c(O)c1N=Nc1ccc(OC(F)F)cc1 | 94* | 0 | 92* | -7 | 27 | 93* | 91* | 92* | 88* | 96* | 44
Nc1ccccc1C(=O)OCCOc1ccccc1 | 90* | 1 | 86* | . | i | 95* | 92* | 92* | 99* | 81* | 90*
CCOC(=O)C1(CCc2ccccc2)CCN(Cc2ccc3c(c2)OCCO3)CC1 | 70* | 1 | -8 | -23 | 16 | 9 | 10 | 1 | -4 | 3 | -2
CCC(C)NC(=O)c1c(N)n(Cc2ccc3c(c2)OCO3)c2nc3ccccc3nc12 (stereo not drawn) | 90* | -1 | 92* | . | i | 68* | 2 | 11 | 11 | -3 | 3
SMILES | SENP6 inh | HSP90 inh | SENP8 block-1 | LGR2 inh | SENP8 block-2 | SENP7 block | SENP8 conf | SENP6 confirm | SENP7 conf | Casp3 select | SENP luc ctr
COc1ccc(N2CCN(C(CNC(=O)Oc3ccccc3)c3cccnc3)CC2)cc1 (stereo not drawn) | 8 | 1 | 1 | . | 7 | 71* | -12 | -2 | -7 | 2 | 3
COC(=O)[C@@H]1[C@@H](CO)[C@@H]2Cn3c(ccc(-c4ccc(OC)cc4)c3=O)[C@H]1N2C(=O)c1ccccc1F | . | . | . | -19 | . | . | . | . | . | . | .
COC(=O)[C@@H]1[C@@H](CO)[C@@H]2Cn3c(ccc(-c4ccccc4)c3=O)[C@H]1N2CCc1ccccc1 | . | . | . | -6 | . | . | . | . | . | . | .
COc1ccc(N=Nc2c(O)[nH]c(=S)[nH]c2=O)cc1 | 76* | -1 | 66* | 1 | 21 | 66* | 27 | 79* | 51* | 78* | 7
COCCCn1c(N)c(C(=O)Nc2sc3c(c2C(=O)OC)CCCC3)c2nc3ccccc3nc21 | 91* | 5 | 89* | . | -269 | 71* | 1 | 7 | 16 | 7 | 3
COc1ccc(-c2cc(=NCCCCCC(=O)O)c3cc(C)ccc3o2)cc1 | . | -2 | . | -96 | -468 | . | . | . | . | . | .
Nc1c(C(=O)NCCN2CCOCC2)c2nc3ccccc3nc2n1Cc1ccccc1 | 25 | 2 | 0 | -2 | -425 | 6 | . | . | . | . | .
